Records with an inconclusive call do not appear. Where a call stands in place of a potency, no number is given. Calls of active or inactive are those of the source. The call rests on the fitted dose curve; in most records, active means well fitted inhibition curve with a large enough effect; inconclusive means small, poorly fitted or top-dose-only effect, or effect the other way; inactive means flat fitted curve, though single readings scatter.
Target: Ubiquitin carboxyl-terminal hydrolase 2 (Homo sapiens) (UniProt O75604)
Sequence (O75604 whole entry, looked up): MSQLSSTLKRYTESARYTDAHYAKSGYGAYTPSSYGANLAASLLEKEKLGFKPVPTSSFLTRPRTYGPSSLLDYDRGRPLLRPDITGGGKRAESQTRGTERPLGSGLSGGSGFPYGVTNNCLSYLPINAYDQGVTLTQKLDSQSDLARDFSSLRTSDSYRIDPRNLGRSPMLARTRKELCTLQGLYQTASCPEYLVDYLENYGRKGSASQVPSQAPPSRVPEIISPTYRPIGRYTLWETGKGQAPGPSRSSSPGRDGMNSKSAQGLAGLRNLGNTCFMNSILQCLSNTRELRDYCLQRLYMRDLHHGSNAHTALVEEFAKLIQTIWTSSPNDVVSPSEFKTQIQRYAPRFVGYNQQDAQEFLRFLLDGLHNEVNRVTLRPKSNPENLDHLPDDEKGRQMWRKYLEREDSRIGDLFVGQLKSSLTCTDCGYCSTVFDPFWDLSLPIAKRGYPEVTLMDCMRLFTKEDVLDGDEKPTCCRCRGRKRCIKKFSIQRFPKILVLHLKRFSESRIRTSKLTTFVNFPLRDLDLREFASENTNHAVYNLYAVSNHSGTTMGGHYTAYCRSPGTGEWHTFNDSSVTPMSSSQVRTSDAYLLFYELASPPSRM
Experiment: Ub-rhodamine 110 based assay for inhibitors Ubiquitin-specific Protease USP2a; further: nearly all actives have a fitted effect of over 50% in size
Settings: USP2a Ub-rhodamine110 cleavage, fluorescence; series mostly up to 38.3 µM
Outline: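 Kinetic fluorescence (485/531 nm) read each minute over 7 min after adding Ub-Rhod110 (150 nM final) to USP2a (5 nM final). The enzyme had 30 min RT exposure to compounds beforehand in Tris pH 8.0 buffer with CaCl2, CHAPS and beta-ME.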
Potency means the concentration at half of the fitted maximal effect.

Row | Structure (SMILES) | Potency
1 | COC(=O)CCC(=O)Nc1sc2c(c1C#N)CCCC2 | inactive
2 | CC(=O)NS(=O)(=O)c1ccc(NC(=O)c2cc(-c3ccc(C)c(C)c3)nc3ccccc23)cc1 | 11.2 µM (active)
3 | Cc1cc(C(C)(C)CC(C)(C)C)ccc1OCCOCC[N+](C)(C)Cc1ccccc1 | inactive
4 | CC(C)C(C(=O)O)N1C(=O)/C(=C/C=C/c2ccco2)SC1=S (centres undefined) | 5.01 µM (active)
5 | Cc1cc(N=Nc2ccc(C)c(N=Nc3cc(C)c(N)cc3N)c2)c(N)cc1N | inactive
6 | COc1cc(C)ccc1OCCOc1cc(C)ccc1Cl | inactive
7 | CCOC(=O)COc1ccccc1/C=N/O | inactive
8 | N#Cc1c(SCC(=O)Nc2nc3ccccc3s2)sc2c(O)cc(=O)[nH]c12 | 8.91 µM (active)
9 | CCn1c(CN2CCOCC2)nnc1SCC(=O)Nc1ccc(C(C)=O)cc1 | inactive
10 | CCC1=[N+](CC(=O)c2ccc(Br)cc2)CCn2c(C)ccc21 | inactive
11 | CC(C)(C)[C@H]1COC(=O)[C@@H](Cc2ccc(F)cc2)C/C=C\C[C@@H](CC(=O)N[C@H](CO)Cc2ccccc2)C(=O)N1 | inactive
12 | CN1CCN(CCC(=O)N/N=C/c2cc([N+](=O)[O-])ccc2O)CC1 | inactive
13 | Cc1ccc(C(=O)N(c2c(C)n(C)n(-c3ccccc3)c2=O)C(C)C)cc1 | inactive
14 | Cc1cc(N2CCOCC2)nc(SCC(=O)c2ccc(Cl)cc2)n1 | inactive
15 | COc1cccc(-c2csc3nnc(SCC(=O)NCc4cccs4)n23)c1 | inactive
16 | O=c1[nH]c(=S)[nH]c2c1C(c1ccc(Br)cc1)c1c([nH]c(=S)[nH]c1=O)O2 | 11.2 µM (active)
17 | Cc1cccc2c1N(CCCOc1ccc(C(C)(C)C)cc1)C(=O)C2=O | inactive
18 | COc1ccc(NC(=O)CSc2nc(O)cc(=O)n2-c2ccc(OC)cc2)cc1 | 11.2 µM (active)
19 | O=C1c2ccccc2C(=O)N1CCCCn1c(=O)oc2ccccc21 | inactive
20 | C#CCOCCOCCOCCNc1nc(N2CCN(C(=O)CCCCCCCCCCNC(=O)[C@@H](CCSC)n3cc(CCO)nn3)CC2)nc(N2CCN(C(=O)CCCCCCCCCCNC(=O)[C@H](CCCN=C(N)N)n3cc(C[C@@H](C)CC)nn3)CC2)n1 | 10 µM (active)

Row | Structure (SMILES) | Potency
21 | Cn1c(C(=O)NCCN2CCOCC2)cc2c(=O)n(C)c3ccccc3c21 | inactive
22 | O=C(CSc1nc(N2CCCCC2)nc(N2CCCCC2)n1)N1CCN(c2ccccc2)CC1 | inactive
23 | CC1CCCCN1CCNC(=O)c1cnn2ccccc12 (centres undefined) | inactive
24 | O=C(OCC(=O)N1CCCCC1)c1cc2ccccc2cc1O | inactive
25 | CN1CCN(S(=O)(=O)c2ccc(N3CCN(S(=O)(=O)/C=C/c4ccccc4)CC3)nc2)CC1 | inactive
26 | COc1ccc(OCC(=O)NCCNC(=O)c2cccnc2)cc1 | inactive
27 | O=C(Nc1ccc(N2CCCC2)cc1)C(c1ccccc1)c1ccccc1 | inactive
28 | CC(=O)C1=C(O)C(=O)N(c2nnn(C)n2)C1c1cccs1 (centres undefined) | inactive
29 | C=CC[C@H](CC(=O)N[C@H](CO)Cc1ccccc1)C(=O)N[C@@H](COC(=O)[C@@H](CC=C)CC(=O)OC(C)(C)C)Cc1c[nH]c2ccccc12 | inactive
30 | COC(=O)[C@@]12CCCCN1[C@H](c1ccc(-c3ccc(Cl)c(Cl)c3)cc1)[C@H]1C(=O)N(C)C(=O)[C@H]12 | inactive
31 | Cc1cccc(NC(=O)NCc2ccc3c(c2)cc(C)n3C)c1 | inactive
32 | CC(C)c1ccc2c(c1)c(SC(C)(C)C)c(CC(C)(C)C(=O)O)n2Cc1ccc(Cl)cc1 | 7.08 µM (active)
33 | Cc1ccc(S(=O)(=O)Nc2ccc(N3CCOCC3)cc2)cc1 | inactive
34 | O=C(O)C1Nc2c(O)cc(Cl)c([N+](=O)[O-])c2C2C=CCC12 (centres undefined) | 3.98 µM (active)
35 | O=C(CCCN1C(=O)c2ccccc2C1=O)NC1=NCCS1 | inactive
36 | COc1ccc(OCC(=O)Nc2ccccc2OC)cc1 | inactive
37 | O=C(N/C(=C/c1cccnc1)C(=O)N1CCOCC1)c1ccco1 | inactive
38 | C#CCOCCOCCOCCNc1nc(N2CCN(C(=O)CCCCCCCCCCNC(=O)Cn3cc(C[C@@H](C)O)nn3)CC2)nc(N2CCN(C(=O)CCCCCCCCCCNC(=O)[C@@H]([C@H](C)CC)n3cc(CCCCCN)nn3)CC2)n1 | inactive
39 | O=C1NCC(CN(c2ccccc2)c2ccccc2)O1 (centres undefined) | inactive
